# Measured values as given in PubChem BioAssay (NCI).
# Compounds without any hit were thinned out: in the full panel of roughly 83,000, 20% have a hit.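 How to read the values: 0–100, growth inhibition (40 = 60% inhibited); 0, no net growth; -100 to 0, cell death (-40 = 40% of starting cells died; -100 = all dead).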 A number with no mark means an inactive call. Active and inactive are the calls of the source. Rule for the calls: active = growth percent below 10; inactive = the rest.
# System: HOP-62 NSCLC
# Assay: NCI-60 one-dose screen, 48 h (100 = growth as untreated, 0 = no growth, -100 = all killed)
# Settings: 10 µM unless noted
row,Compound,growth
1,Clc1cccc(Cl)c1Nc1ccc2nnc(-c3ccncc3)n2n1,103%
2,CC(C)(C)[Si](C)(C)OC1[C@@H](CNC(=O)NC(=O)CCl)O[C@@H](n2cnc3c(N)ncnc32)[C@H]1O[Si](C)(C)C(C)(C)C (some centres undefined),-60.1% (active)
3,CC(=O)Nc1ccc(Sc2ccc([N+](=O)[O-])o2)cc1,68.4%
4,CC(C)(C)[Si](C)(C)OC1[C@@H](COC(=O)NC(=O)CCl)O[C@@H](n2cnc3c(N)ncnc32)[C@H]1O[Si](C)(C)C(C)(C)C (some centres undefined),81.9%
5,COc1ncnc2c1ncn2C/C(Br)=C(\Br)CCl,15.6%
6,O=C1c2ccccc2C(=O)c2c(Nc3ccc(CCO)cc3)ccc(O)c21,107%
7,COc1ccccc1CNCCCCCCCCCCCCN1C(=O)c2ccc3c4c(ccc(c24)C1=O)C(=O)N(CCCCCCCCCCCCNCc1ccccc1OC)C3=O,54.5%
8,CC(=O)c1cc(C)c(OC(=O)c2ccccc2)c(C)c1,96.8%
9,COC(=O)/C=C1/CCC2C3CCC4=CC(=O)C(Br)CC4(C)C3C(=O)CC12C (centres undefined),80.6%
10,O=c1[nH]c(-c2ccccn2)nc2sc3c(c12)CCCCCC3,43%
11,CC(C)OC1=C(Cl)C(=O)c2ccccc2C1=O,92.1%
12,CCCCCn1c(=N)n(CC(O)COc2cccc(C)c2)c2ccccc21 (centres undefined),17.9%
13,CC1SC(c2cccc(Oc3ccccc3)c2)N(CCc2cccs2)C1=O (centres undefined),6.21% (active)
14,CC(C)(C)[Si](C)(C)OC1[C@@H](COC(N)=O)O[C@@H](n2cnc3c(N)ncnc32)[C@H]1O[Si](C)(C)C(C)(C)C (some centres undefined),95.7%
15,COc1ccc(-c2csc3c2-n2cccc2C3=O)cc1O,31.3%
16,O=c1[nH]c(-c2ccncc2)nc2sc3c(c12)CCCCCC3,52.2%
17,COc1ccc(-n2c(SCc3cc(OC)c(OC)c(OC)c3)nc3ccc(C)cc3c2=O)c(OC)c1,47.4%
18,O=C1NC(=O)C(CSc2ccccc2)(c2ccccc2)N1 (centres undefined),97.3%
19,Fc1ccccc1Nc1ccc2nnc(-c3ccncc3)n2n1,106%
20,CC(C)(C)[Si](C)(C)OC1[C@@H](O[Si](C)(C)C(C)(C)C)[C@@H](CNC(=O)NC(=O)C(F)(F)F)O[C@H]1n1cnc2c(NC(=O)Nc3ccccc3)ncnc21 (some centres undefined),93%

row,Compound,growth
1,Cc1ccc(N=c2nc3sc4c(C)ccc(C)c4n3c(N)c2C#N)cc1,101%
2,COCCOC1=C(Cl)C(=O)c2ccccc2C1=O,45.5%
3,CCOC(=O)C1=C(C)N2C(=NC3=C(CCCC/C3=C\c3ccccc3)C2c2ccccc2)S1 (centres undefined),117%
4,CCN1CCN(C(=S)SCC(=O)Nc2nc3ccc(OC)cc3s2)CC1,97.2%
5,Oc1ccccc1/C=N/Nc1nc2ccccc2s1,49.2%
6,CC(=O)Nc1ccccc1-c1n[nH]c(=O)[nH]c1=O,97.6%
7,Oc1ccc2ccccc2c1C1NN=C(c2ccccc2)S1 (centres undefined),28.8%
8,O=c1c2c(=NCCN3CCCC3)cc3c(=O)n(CCCN4CCOCC4)c(=O)c4ccc(c(O)n1CCCN1CCOCC1)c2c4-3,-17.3% (active)
9,COc1ccccc1-n1c(SCc2cc(OC)c(OC)c(OC)c2)nc2ccc(Cl)cc2c1=O,51.8%
10,Nc1c(Br)cc(Br)cc1-c1n[nH]c(=O)[nH]c1=O,93.5%
11,O=C1C(OCCOc2ccccc2)=C(OCCOc2ccccc2)C(=O)c2ccccc21,56.4%
12,O=c1nc(NO)[nH]c(=O)n1Cc1ccccc1,110%
13,COc1ccc(-c2nc3sc(C)nn3c2-c2nc3cc(C)c(C)cc3[nH]2)cc1,91.8%
14,Cc1ccc2nc(NC(=O)CSC(=S)N3CCN(C)CC3)sc2c1,106%
15,CC[Si](CC)(CC)OC1[C@@H](O[Si](CC)(CC)CC)[C@@H](CNC(=O)NC)O[C@H]1n1cnc2c(NC(=O)Nc3ccccc3)ncnc21 (some centres undefined),95.9%
16,COc1ccc(C2SC(C)C(=O)N2CCc2cccs2)cc1OC (centres undefined),94.5%
17,Cc1cc(=O)[nH]n1-c1cc(Cl)ccc1N,103%
18,c1ccc2cc(Cn3c(-c4ccc5ccccc5c4)[n+](Cc4ccc5ccccc5c4)c4ccccc43)ccc2c1,-66.8% (active)
19,COc1cc2nc(SCc3cc(OC)c(OC)c(OC)c3)n(-c3ccccc3OC)c(=O)c2cc1OC,93.2%
